Screening results as filed in PubChem.
Rows were chosen to be rich in hits. Some 6.5% of all compounds tested hit in one or more screens of this group.
Vaccinia Venus: inhibitors of vaccinia virus (Venus reporter). Vaccinia virus Venus reporter expression, fluorescence. actives 0.46% (n = 330,000). Potency, µM (highest dose often 36.5 µM), inactives show at the highest dose activity change, negative = inhibition, most hits filed as inhibitors; calls by dose curve; tested in A549 cells; also: potency is read from the fitted curve at half-maximal effect; nearly all actives have a fitted effect of over 30% in size
HCMV antiviral: inhibitors of human cytomegalovirus; activity change, negative = inhibition, % at 57.5 µM; actives 4.5% (n = 410,000); HFF cells, HCMV-luciferase reporter, 72 h; stronger effect = lower value; in the data active = activity change below about -60%; inconclusive = no clear call, values can overlap the other calls; inactive = above about -39%
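Human foreskin fibroblasts infected with luciferase-reporter HCMV at MOI 1 PFU/cell, compounds at two doses. Luciferase measured 72 h post infection; normalized to buffer-only basal and Salinomycin (10uM) controls.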
Vaccinia mCherry: vaccinia inhibition (mCherry reporter) | Potency, µM (highest dose often 36.5 µM), inactives show at the highest dose activity change, negative = inhibition, hits mostly inhibitors | actives 0.63% (n = 310,000) | Vaccinia virus mCherry reporter infection, fluorescence; calls by dose curve; tested in A549 cells; also: potency is read from the fitted curve at half-maximal effect; nearly all actives have a fitted effect of over 35% in size
FMDV antiviral: foot and mouth disease virus antiviral activity; FMDV antiviral cell-based qHTS; Potency, µM (series often up to 57.9 µM), for inactives: at the highest dose activity change, negative = inhibition, most hits filed as inhibitors; actives 1.2% (n = 410,000); calls by dose curve; tested in HEK293T cells; also: read-out not given here; potency is read from the fitted curve at half-maximal effect; nearly all actives have a fitted effect of over 45% in size
Marburg entry inh: Marburg virus entry inhibition | Marburg virus pseudotyped entry inhibition, cell reporter | Potency, µM (doses to about 37.8 µM), without a hit: at the highest dose activity change, negative = inhibition, hits mostly inhibitors | AID 540276 | actives 1.8% (n = 300,000); calls by dose curve; tested in HEK293 cells; also: potency is read from the fitted curve at half-maximal effect
LASV entry inh: blocks Lassa virus binding to or entry into cells | Lassa virus pseudotype entry inhibition, cell reporter | Potency, µM (titrated, usually from 37.9 µM), for the others: at the top dose activity change, negative = inhibition, most hits filed as inhibitors | actives 1.2% (n = 300,000); calls by dose curve; tested in HEK293 cells; also: potency is read from the fitted curve at half-maximal effect; nearly all actives have a fitted effect of over 50% in size
* marks the source's active call; other numbers are inactive results; i = inactive; ? = inconclusive; nt = not tested or not shown; [ ] = dose if it differs, or a comment. % is scaled to controls: 0 for no effect and ±100 for the full control effect.

SMILES | Vaccinia Venus | HCMV antiviral | Vaccinia mCherry | FMDV antiviral | Marburg entry inh | LASV entry inh
CC1=CC(C)(C)Nc2ccc(OC(=O)CN3C(=O)c4ccccc4C3=O)cc21 | 65% | -100* | -12% | ? | ? | ?
CCN=c1scc(-c2ccco2)n1/N=C/c1ccc(OC)c(O)c1 | -19% | 45 | -10% | -5% | 10% | ?
Cc1ccc(S(=O)(=O)N2CCCc3cc(NS(=O)(=O)c4ccc(F)c(C)c4)ccc32)cc1 | ? | -60* | ? | -40% | nt | -27%[46.1 µM]
COc1ccc(-n2c(=O)c3sc4ccccc4c3n(Cc3ccccc3C)c2=O)cc1OC | 1% | 9 | 3% | -20% | 0%[46.1 µM] | -8%[46.1 µM]
Cc1ccc(NC(=O)C(=O)NCCCN2CC(C(=O)O)CC2=O)cc1 (centres undefined) | 5% | 11 | -18% | -8% | 7%[46.1 µM] | 21%[46.1 µM]
CN(Cc1ccccc1)C(=O)c1[nH]cnc1C(=O)Nc1ccc(Cl)cc1 | ? | -31 | ? | 0% | nt | nt
COc1ccc(/C=C2/SC(=S)N(CCCC(=O)N3CCN(C)CC3)C2=O)cc1 | ? | -100* | ? | 13% | ? | -11%
NC(=S)N/N=C/c1ccc2cccc(OCc3ccccc3)c2n1 | ? | -68* | ? | -22% | ? | ?
CC1CCN(S(=O)(=O)c2ccc(C(=O)Nc3nnc(C4CC4)o3)cc2)CC1 | -12% | 56 | ? | -5% | ? | ?
O=C(CSc1ccccc1)N1CCCC(N2CCN(c3ccc(F)cc3)CC2)C1 (centres undefined) | -28% | -70* | -25% | -17% | ? | -29%[46.1 µM]
c1ccc2c(c1)nc(Nc1ccc3c(c1)OCO3)c1nnnn12 | -4% | -78* | nt | -21% | 4% | -3%
CC(=O)N1CCc2cc(NC(=O)c3ccc(C)cc3)ccc21 | nt | 77 | nt | 0% | ? | 16µM*
O=C(N/N=C\C=C\c1ccc([N+](=O)[O-])o1)c1cccs1 | ? | -65* | 10µM* | 2% | ? | ?
COc1ccc(OC)c(NC(=O)CN(C)S(=O)(=O)c2ccc(C(=O)N3CCOCC3)s2)c1 | -4% | -5 | 1% | -21% | nt | 16%[46.1 µM]
CCOC(=O)CN(C(=O)CSc1nnc(-c2cccc(OC)c2)o1)c1ccc(F)cc1 | nt | -26 | nt | -28% | 7% | ?
Cn1ccc2c(-c3ccc(F)cc3F)cc3c(c21)C1CCC3O1 (centres undefined) | nt | nt | nt | nt | nt | 1%[46.1 µM]
COc1ccc(/C=C/C(=O)Nc2ccc3nc4c(c(Nc5ccccc5OC)c3c2)CCCC4)cc1 | -23%[7.34 µM] | -102* | -12%[7.34 µM] | 0% | ? | 22%[46.1 µM]
CCOC(=O)c1ccc(N2C(=O)[C@@H](c3ccccc3)[C@H]2c2ccccc2)cc1 | -8% | 0 | i | -21% | nt | nt
O=C(/C=C/c1ccc2ccccc2n1)N1CCN(S(=O)(=O)c2ccccc2F)CC1 | nt | -97* | nt | ? | nt | nt
CN(C)c1nc(-c2ccccc2)nc(-c2ccc(Cl)cc2)c1C#N | 6% | -25 | nt | -17% | 0% | 18%
CC(C)CCC(C)N=Cc1c(O)n(Cc2ccccc2)c(=O)c2ccccc12 (centres undefined) | -12% | 7 | nt | -5% | 13µM* | -10%
C=C1C(O)[C@@H]2O[C@]3(CC[C@H](/C=C/C(C)[C@@H]4CC(C)=CC5(O[C@H](C[C@@](C)(O)CO)CCC5O)O4)O3)CC[C@H]2O[C@@H]1C(O)CC(C)[C@H]1OC2(CCCCO2)CCC1C (some centres undefined) | 10µM* | nt | ? | -14% | nt | nt
CC(C)CCN1C(Nc2ccccc2)=NC[C@@H]1Cc1ccccc1 | -16% | -13 | -10% | -6% | nt | nt
Cc1ccc(S(=O)(=O)N2CCN(C(=O)c3cc4c(C)nn(-c5ccccc5C)c4s3)CC2)cc1 | ? | -34 | ? | -31% | 18µM* | ?
COc1cc2ccc(C(C)=NNC(N)=S)cc2cc1OC | ? | 61 | 6.3µM* | 23% | nt | nt
SMILES | Vaccinia Venus | HCMV antiviral | Vaccinia mCherry | FMDV antiviral | Marburg entry inh | LASV entry inh
Cc1ccc(C)c(OCCCCN2CCCCC2)c1 | nt | 49 | nt | -16% | nt | nt
Nc1c(C(=O)Nc2ccc(Cl)cc2F)sc2nc(-c3cccs3)ccc12 | -7% | -5 | -7% | 41% | ? | -18%[46.1 µM]
C=COC(=O)NC1CCc2cc(OC)c(OC)c(OC)c2-c2ccc(SC)c(=O)cc21 (centres undefined) | ? | ? | -1% | -5% | -22% | ?
Cc1cccc2[nH]cc(/C=C3/C=Nc4ccccc43)c12 | 26% | nt | -16% | nt | nt | nt
CC1(Cc2ccccc2OC(F)(F)F)C(=O)Nc2cc(-c3ccccc3Cl)ccc21 (centres undefined) | -14% | 0 | i | -24% | nt | nt
CC(OC(=O)c1cccc([N+](=O)[O-])c1)C(=O)NCc1ccc2c(c1)OCO2 (centres undefined) | nt | 0 | nt | -19% | nt | nt
CC(=O)NC(Cc1ccc(N(CCCl)CCCl)cc1)C(=O)NC(C(=O)O)C(C)C (centres undefined) | -8% | 4 | i | -15% | 6%[46.1 µM] | -14%
O=C(Nc1ccccc1Cl)c1cc(C2CCCCN2C(=O)c2cccs2)on1 (centres undefined) | 2% | 3 | -8% | -3% | nt | nt
CCCCc1ccc(NC(=O)CSc2nc(=O)n3cc(C)ccc3n2)cc1 | -9% | -67* | -8% | -29% | -18%[46.1 µM] | 16%
COc1cc2cc(CCCOC(=O)CCCC(=O)O)oc(=O)c2cc1OC | -14% | 44 | i | -7% | nt | nt
N#CCc1ccc(NC(=O)/C=C/c2ccc([N+](=O)[O-])o2)cc1 | ? | nt | 7.1µM* | ? | ? | 7.9µM*
CCCC(=O)NC(c1ccc(Cl)cc1Cl)c1ccc2cccnc2c1O (centres undefined) | ? | -105* | ? | -12% | 2.2µM* | ?
S=C(Nc1ccccn1)c1ccccn1 | ? | -82* | ? | 0% | ? | ?
O=C(/C=C/c1cccs1)N1CCCCC1 | -6% | -16 | -18% | 36% | ? | 7%[46.1 µM]
CCc1ccccc1-n1nnnc1SCC(=O)Nc1cc(C)on1 | -11% | 9 | i | -10% | -2% | -11%
CSCCC(NC(=O)c1ccccc1)C(=O)N1CCN(C(c2ccccc2)c2ccccc2)CC1 (centres undefined) | ? | -19 | ? | ? | -28% | 14µM*
COc1cccc(CN(C)C(=O)c2cccc(S(=O)(=O)N3CCN(Cc4ccccc4)CC3)c2)c1OC | -22% | -74* | -8% | ? | ? | ?
CCCN1C(=O)C2=NC(C3CCCC3)=NC2N(CCC)C1=O (centres undefined) | nt | nt | nt | nt | 14% | nt
COCCNC(=O)c1cc(-c2ccc(-c3ccccc3)cc2)nc2ccccc12 | -19% | -77* | ? | 14% | ? | ?
O=C(O)c1ccccc1S(=O)(=O)Cc1ccccc1 | -3% | -26 | i | nt | 1% | 8%
OCCNCc1c(OCc2ccc(Cl)cc2)ccc2ccccc12 | -19% | -79* | -37% | -21% | 5.6µM* | ?
CCc1ccc(C2=NN(c3ccc(S(N)(=O)=O)cc3)C(c3ccc(F)cc3)C2)cc1 (centres undefined) | ? | -11 | ? | -10% | ? | 7.9µM*
Cc1cccc(Nc2nc(OCC#N)nc(N(C)C)n2)c1 | -17% | 38 | -20% | 0% | -14%[46.1 µM] | 22%[46.1 µM]
Cc1cc(F)ccc1O[C@H]1C=C[C@@H](c2ccc3c(c2)OCO3)O[C@@H]1CO | nt | nt | nt | nt | 14%[14.2 µM] | nt
